Assay [1] in a line: NCI Yeast Anticancer Drug Screen. Data for the rad50 strain (AID 155).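 Note: 0% = growth of vehicle-only cultures of the same strain.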 To be noted: S. cerevisiae rad50 strain growth inhibition; at 50.0 µM; hits give high values. Summed up: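 Yeast carrying a defined DNA repair defect were exposed to test compounds, and growth was compared with vehicle-treated controls to give percent inhibition.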
Assay [2] in a line: NCI Yeast Anticancer Drug Screen. Data for the mec2-1 strain (AID 157). The note with it: S. cerevisiae mec2-1 strain, at 50.0 µM, hits give high values. Summed up:
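Readout is yeast growth inhibition, normalised to vehicle-treated controls, in the mec2-1 strain exposed to compound.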

Assay [3] is described as follows: NCI Yeast Anticancer Drug Screen. Data for the sgs1 mgt1 strain (AID 161).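 Note: 0% = growth of cultures given vehicle only.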 The note with it: S. cerevisiae sgs1 mgt1 strain, at 50.0 µM, hits give high values. Summed up: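 Yeast cells carrying a defined DNA-repair defect were exposed to test compounds. Growth inhibition was measured relative to vehicle-treated controls.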
Assay [4] can be described thus: NCI Yeast Anticancer Drug Screen. Data for the cln2 rad14 strain (AID 165).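 Note: 0% = growth equal to vehicle treated cultures.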 To be noted: S. cerevisiae cln2 rad14 strain, at 50.0 µM, hits give high values. In a few lines:
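Relative to vehicle controls, growth inhibition of compound-treated cln2 rad14 yeast was recorded.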

Assay [5] in a line: NCI Yeast Anticancer Drug Screen. Data for the bub3 strain (AID 167). The note with it: S. cerevisiae bub3 mutant strain, at 50.0 µM, hits give high values. Summed up: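 Compounds were applied to a genetically altered yeast strain carrying a cell-cycle control defect. Growth inhibition was scored against vehicle-treated controls.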
A short description of assay [6]: NCI Yeast Anticancer Drug Screen. Data for the mlh1 rad18 strain (AID 175). To be noted: S. cerevisiae mlh1 rad18 strain growth inhibition; at 50.0 µM; hits give high values. In a few lines: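 Test agents were incubated with a yeast strain of defined genotype (DNA damage repair defect). Inhibition of growth was derived by comparison with vehicle-exposed cultures.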

For 19 molecules, growth inhibition results are on record in PubChem BioAssay (NCI).

SMILES strings stand for the structures. Several values for one entry are separate records, joined by “and”; a condition that tells them apart may be missing. Identical values can stand only once. This is part of a sample that, as a whole, favours compounds with a hit. Of some 79,000 tested, about 15% had one in any assay. Values without a mark were called inactive. Activity calls are given as the source filed them. Cut-off read from the data, not from the text of the source: active = growth inhibition above about 70%; inactive = the rest.

With `Cc1nc2ccc(Br)cc2c(=O)n1-c1ccc(N)cc1`, the growth inhibition in assay [1] is -25.9%; in assay [2], -2.4%; in assay [3], -28.1%; in assay [4], 16.2%; in assay [5] it was -8.2%; in assay [6] it was 5.8%.

`CC(C)(C)c1ccc(C(C)(C)OO)cc1`: the growth inhibition in assay [1] was 31.6%; in assay [2] it was -0.7%; in assay [3] it was 18.3%; in assay [4], 12.3%; in assay [5], 10.2%; in assay [6] it was 6.2%.

On to `[C-]#[O+].[C-]#[O+].[C-]#[O+].[C-]#[O+].[Cr].c1ccc([PH+](c2ccccc2)c2ccccc2)cc1.c1ccc([PH+](c2ccccc2)c2ccccc2)cc1`, for which the growth inhibition in assay [1] is -4.4%; in assay [2], 8.05%; in assay [3] it was -8.95%; in assay [4], -3.35%; in assay [5] it was -5.4%; in assay [6], -1.55%.

Turning to `CCC(CC)CNC(=O)C(C)Br` (centres undefined), the growth inhibition in assay [1] is 2.05%; in assay [2], 1.85%; in assay [3], -1.95%; in assay [4], 3.05%; in assay [5], 7.2%; in assay [6], -3.65%.

Turning to `Cc1nn[n-]n1.N.N.N.N.N.[Cl-].[Co+3]`, the growth inhibition in assay [1] is 4.25%; in assay [2], 6.3%; in assay [3], 22.1%; in assay [4], 27.9%; in assay [5] it was 9.6%; in assay [6] it was 13.1%.

For the molecule `CN(N=O)C1=NC2(CCCCC2)P(=O)(NNc2ncccn2)O1` (centres undefined), the growth inhibition is 0.9% in assay [1]; -17.9% in assay [2]; -15.2% in assay [3]; 9.85% in assay [4]; 11.2% in assay [5]; 13.1% in assay [6].

For `C[n+]1c[se]cn1`, the growth inhibition is -2.9% in assay [1]; 9.25% in assay [2]; -8.2% in assay [3]; 1.2% in assay [4]; -14.1% in assay [5]; 0.55% in assay [6].

Regarding `CCOC(OCC)c1ccccc1`, the growth inhibition in assay [1] was 7.95%; in assay [2], -5%; in assay [3] it was -4.95%; in assay [4], -11.9%; in assay [5] it was 6.6%; in assay [6], 14.2%.

Consider `CC(=O)OC1CCC2C3CCC4CC5(CCC4(C)C3CCC12C)CO5` (centres undefined), for which the growth inhibition was -2.45% in assay [1]; -10.7% in assay [2]; -26.2% in assay [3]; 1.2% in assay [4]; 1.75% in assay [5]; 1.2% in assay [6].

Regarding `O=C(O)C(CSC(c1ccccc1)(c1ccccc1)c1ccccc1)N=Cc1cccs1` (centres undefined), the growth inhibition in assay [1] is -8%; in assay [2] it was -1.65%; in assay [3] it was -1.95%; in assay [4] it was -33.9%; in assay [5], 43.3%; in assay [6], -18.2%.

As to `O=[N+]([O-])c1ccc2c(c1)Oc1cccnc1[Se]2`, the growth inhibition is 16.1% in assay [1]; 8.6% in assay [2]; 20.9% in assay [3]; 8.25% in assay [4]; -11.5% in assay [5]; 38.8% in assay [6].

Consider `CCOC(=O)C1C(=O)CN2CCc3c([nH]c4ccccc34)C12C(=O)OCC` (centres undefined), for which the growth inhibition in assay [1] is 21.2%; in assay [2], 15.3%; in assay [3], 31.6%; in assay [4] it was 15.6%; in assay [5], 1.95%; in assay [6], 24.4%.

Take `CC1=CC23C(COC(=O)C24CO4)C(C(=O)O)=CC3C1C` (centres undefined) (tested in a mixture with another compound): the growth inhibition in assay [1] is 38%; in assay [2], 29%; in assay [3], 34.5%; in assay [4], 33.4%; in assay [5], 17.9%; in assay [6], 30.4%.

Consider `[NH-]C(CO)C(=O)O.[NH-]C(CO)C(=O)O.[Pd+2]` (centres undefined), for which the growth inhibition was -8.55% in assay [1]; -3.9% in assay [2]; -6.15% in assay [3]; -7.2% in assay [4]; -5.95% in assay [5]; 15.9% in assay [6].

As for `CC(C)=C(OP1(=S)OCCN1C)C(C)(C)C(=O)N(C)C` (centres undefined), the growth inhibition in assay [1] is -2.6%; in assay [2], -3.65%; in assay [3] it was -1.9%; in assay [4] it was 12.8%; in assay [5] it was 11.9%; in assay [6], 4.45%.

For the molecule `CN1C(=O)C2(Cc3cn(C45CC67SSC(CO)(C(=O)N6C4Nc4ccccc45)N(C)C7=O)c4ccccc34)SSC1(CO)C(=O)N2C` (centres undefined), the growth inhibition in assay [1] is 90.2% (active); in assay [2], 90.3% (active); in assay [3] it was 90.3% (active); in assay [4] it was 89.2% (active); in assay [5] it was 90.8% (active); in assay [6], 89.8% (active).

Consider `CC[As](CC)SC(CC[C@@H](C)C1CC[C@@]2(C)C3=C(CC[C@]12C)[C@@]1(C)CC[C@H](O)C(C)(C)[C@@H]1CC3)C(C)C` (some centres undefined), for which the growth inhibition in assay [1] is 3.95%; in assay [2], 17.6%; in assay [3], -8.15%; in assay [4] it was -21.1%; in assay [5], -1.55%; in assay [6], -25.6%.

In the case of `CCC12C=CCN3CCC4(c5ccc(OC)cc5N(C)C4C(O)(C(=O)OC)C1OC(C)=O)C32` (centres undefined) (tested in a mixture with another compound), the growth inhibition in assay [1] was 5.3% and 8.35%; in assay [2], 5.4% and 17.2%; in assay [3], -5.85% and 11.3%; in assay [4] it was -10.7% and 2.25%; in assay [5] it was -3.15% and 0.7%; in assay [6], 25.4% and 22.1%.

Regarding `O=C1C(C(Nc2ccccc2)c2ccccc2)=C([O-])c2ccccc21.O=C1C(C(Nc2ccccc2)c2ccccc2)=C([O-])c2ccccc21.[Cu+2]` (centres undefined), the growth inhibition was -12% in assay [1]; -1.5% in assay [2]; -10.2% in assay [3]; 10.5% in assay [4]; 4.75% in assay [5]; -0.65% in assay [6].
